Among the data in PubChem BioAssay AID492973 (The Scripps Research Institute Molecular Screening Center, 2010) are inhibition values, retold here.

Active and inactive are the calls of the source.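 How the source made its calls: active means inhibition above 50% of the enzyme in parasite cell lysate; inactive means the rest.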

The nature of the assay: malaria lysate leucine aminopeptidase inhibition – cell lysate, fluorescence, Plasmodium falciparum lysate, powder samples, late-stage follow-up (AID 492973). Particulars: P. falciparum cell lysate, H-Leu-NHMec fluorescence; at 5 µM; stronger effect = higher value.
A word on the inhibition: it is the relative decrease from the control value, in per cent. In the case of `O=C(CSc1nc(O)cc(=O)n1-c1ccccc1)Nc1ccc2c3c(cccc13)CC2`, the inhibition was 22% (inactive).
As to `CCc1cc2ccc(C)cc2nc1SCC(=O)Nc1cc(OC)c(OC)cc1C(=O)O`, the inhibition was 69% (active).
For the molecule `COC(=O)c1c(NC(=O)[C@H]2CC=CC[C@H]2C(=O)O)sc(C)c1C`, the inhibition is 31% (inactive).
As to `C=CCn1c(SCC(=O)Nc2cccc3ccccc23)nc(O)c(CC)c1=O`, the inhibition is 31% (inactive).
In the case of `CCn1c2ccccc2c2cc(NC(=O)CSc3nccc(=O)[nH]3)ccc21`, the inhibition is 49% (inactive).
In the case of `CCc1ccc(NC(=O)[C@H]2CC=CC[C@H]2C(=O)O)cc1`, the inhibition is 22% (inactive).
In the case of `O=C(O)Cc1ccc(NC(=O)Nc2ccc(Br)cc2)cc1`, the inhibition is 41% (inactive).
With `COC(=O)c1c(NC(=O)[C@H]2CCCC[C@H]2C(=O)O)sc2c1CCCCC2`, the inhibition is 65% (active).
For the molecule `COc1ccc(-c2cc(=O)[nH][nH]2)cc1OC`, the inhibition is 8% (inactive).
